Measurements taken from PubChem BioAssay (Tox21).
Activity calls are given as the source filed them. A call without a number means that no potency is given here. The call rests on the fitted dose curve.

target: Acetylcholinesterase (Homo sapiens) (UniProt P22303); assay: Acetylcholinesterase (AChE) small molecule antagonists: enzyme-based qHTS assay with human liver microsomes (AID 1347399); settings: Potency: qHTS inhibition; outcome: qHTS inhibition; series mostly up to 115 µM; further: nearly all actives have a fitted effect of over 60% in size
In short: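 Recombinant human AChE (50 mU/mL in the enzyme mix) and human liver microsomes (0.25 mg/mL final) were preincubated with compound and NADPH (0.25 mg/mL final) for 30 min at 37 C. Acetylthiocholine/DTNB was then added; thiocholine was read colorimetrically after 10 min at room temperature.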

Sequence of Acetylcholinesterase (Homo sapiens) (P22303 whole entry, looked up): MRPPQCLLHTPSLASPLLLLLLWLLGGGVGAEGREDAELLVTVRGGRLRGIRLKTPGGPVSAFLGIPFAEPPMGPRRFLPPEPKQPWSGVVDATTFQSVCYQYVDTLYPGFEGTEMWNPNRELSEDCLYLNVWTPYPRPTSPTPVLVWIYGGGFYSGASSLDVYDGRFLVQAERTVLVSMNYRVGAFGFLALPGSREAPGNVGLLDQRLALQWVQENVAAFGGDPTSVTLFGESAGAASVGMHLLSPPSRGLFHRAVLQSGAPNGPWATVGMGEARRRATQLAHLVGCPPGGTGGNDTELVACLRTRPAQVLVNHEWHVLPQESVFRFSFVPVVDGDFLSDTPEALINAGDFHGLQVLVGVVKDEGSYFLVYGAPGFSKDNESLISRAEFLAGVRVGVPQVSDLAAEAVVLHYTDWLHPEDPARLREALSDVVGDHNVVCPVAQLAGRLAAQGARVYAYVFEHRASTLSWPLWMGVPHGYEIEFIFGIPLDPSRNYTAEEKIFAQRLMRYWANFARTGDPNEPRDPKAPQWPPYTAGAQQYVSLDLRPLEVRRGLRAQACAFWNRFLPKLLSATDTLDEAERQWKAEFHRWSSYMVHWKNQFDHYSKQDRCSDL

SMILES | Potency | outcome
CC(C)(C)OC(=O)c1ccccc1C(=O)O | inactive | 
O=c1cccccc1O | inactive | 
CCO[Si](CCC1CCC2OC2C1)(OCC)OCC (stereo unspecified) | inactive | 
C=C(C)C(=O)NCCCN(C)C | inactive | 
COC(=O)C1=C(C)NC(C)=C(C(=O)OC(C)(C)CN(C)CCC(c2ccccc2)c2ccccc2)C1c1cccc([N+](=O)[O-])c1 (stereo unspecified) | inactive | 
CC1COc2c(N3CCN(C)CC3)c(F)cc3c(=O)c(C(=O)O)cn1c23 (stereo unspecified) | inactive | 
Oc1cccc2c(O)cccc12 | inactive | 
O=C1CC[C@@H](C(=O)O)N1 | inactive | 
CC(=O)NO | inactive | 
O=S(=O)(O)c1ccc(Nc2nc(Nc3ccc(/C=C/c4ccc(Nc5nc(Nc6ccc(S(=O)(=O)O)cc6)nc(N(CCO)CCO)n5)cc4S(=O)(=O)O)c(S(=O)(=O)O)c3)nc(N(CCO)CCO)n2)cc1 | inactive | 
CCCCOC(=O)/C=C\C(=O)OCCCC | inactive | 
Cc1ccc(=O)n(-c2ccccc2)c1 | inactive | 
CCCCCCCC/C=C\CCCCCCCC(=O)N(C)CC(=O)O | inactive | 
CNCCCC1c2ccccc2C=Cc2ccccc21 |  | inactive
Cc1ccc(O)cn1 | inactive | 
O=C(O)CNC(=O)c1ccccc1I | inactive | 
